Screening results as filed in PubChem.
HSF1 inh = HSF1 inhibition; hit rate 0.77% among 300,000; NIH3T3-HGL HSE-luciferase, MG132-induced, luminescence 8 h; stronger effect = lower value; activity change, negative = inhibition, % at 7.5 µM (by protocol); AID 2098;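 active = more than half of replicate wells show activity change below -50%, luminescence cut by over half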;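 note: luciferase reports HSF-1 transcriptional activity via heat shock element; 0% = median of DMSO wells and -100% = zero luminescence signal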
HSF-1 act = increases HSF-1 driven luciferase reporter signal; NIH3T3-HGL HSF-1 luciferase reporter, MG132, 8 h; 100% = twice DMSO control signal; activation, % at 9 µM; hit rate 1.7% among 300,000; AID 504408;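 active = mean replicate activation of at least 50% with a set share of replicates each reaching 50%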;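 note: 0% = median of the neutral control wells and 100% = twice that signal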
TLR9-MyD88 block = TLR9-MyD88 interaction inhibition. Q9NR96+Q99836. CHO BLA complementation TLR9-MyD88, CCF4 FRET ratio. inhibition, % at 4.98 µM. hit rate 0.21% among 340,000. AID 504734;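 active = inhibition above the mean over all tested compounds plus 3 SD, cut at about 21% in these data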;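 note: 0% = DMSO only wells and 100% = clavulanate BLA inhibitor control wells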
TLR4-MyD88 BLA = inhibitors of human TLR4-MyD88 binding; O00206+Q99836; HeLa CL3-4 TLR4/MyD88 BLA complementation, FRET ratio; inhibition, % at 8.4 µM; hit rate 0.18% among 200,000; AID 861; in the data active = inhibition above about 25%;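 note: 0% = vehicle and 100% = reference inhibitor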
NOD2 RIPK2 PPI = NOD2-RIPK2 protein interaction inhibition; CHO BLA complementation NOD2-RIPK2, CCF4 ratio; inhibition, % at 4.98 µM; hit rate 0.38% among 360,000; AID 624267; in the data active = inhibition above about 21%;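 note: 0% = vehicle only and 100% = reference blocker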
TLR9-MyD88 conf = TLR9-MyD88 interaction inhibition, confirmation; inhibition, % at 4.98 µM; shares compounds with TLR9-MyD88 block; CHO TLR9/MyD88 BLA complementation, CCF4 FRET ratio; AID 540250; hit rate 51% among 680;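 active = mean inhibition across three repeats above about 21% taken from the earlier screen, limit read from the data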;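 note: blue over green emission ratio reports constitutive TLR9 MyD88 association via BLA complementation; 0% = DMSO vehicle wells and 100% = clavulanate BLA inhibitor wells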
BLA counter-1 = beta-lactamase reporter inhibition, counter-screen artifact; AID 540251; shares compounds with TLR9-MyD88 block; inhibition, % at 4.98 µM; hit rate 7% among 680; CHO-BLA cells, CCF4 FRET ratio, BLA reporter;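 active = mean inhibition above a 50% cutoff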;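 note: counterscreen of TLR9-MyD88 hits on CMV-driven BLA in CHO-K1 cells; 0% = DMSO alone and 100% = clavulanate blocking BLA; higher means less blue over green ratio so more BLA blockade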
TLR9 CHO tox = CHO cell toxicity counter-screen for TLR9-MyD88 inhibitors. shares compounds with TLR9-MyD88 block. TLR9-MyD88 CHO cells cytotoxicity, luminescence. inhibition, % at 4.98 µM. hit rate 39% among 680. AID 588336; in the data active = inhibition above about 11%
NOD2-RIPK2 conf = confirmation of human NOD2-RIPK2 interaction inhibitors; CHO cells, NOD2-RIPK2 BLA complementation, CCF4 FRET; inhibition, % at 4.98 µM; shares compounds with NOD2 RIPK2 PPI; hit rate 70% among 1,200;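 active = mean inhibition across replicates above a set limit taken from the earlier primary screen, cut at about 21% in these data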;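 note: 0% = DMSO-only wells and the high end = clavulanate BLA-blocked wells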
BLA counter-2 = NOD2-RIPK2 counterscreen BLA reporter activity; shares compounds with NOD2 RIPK2 PPI; inhibition, % at 4.98 µM; hit rate 57% among 1,200; CHO BLA reporter, CCF4 FRET ratio;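 active = mean inhibition above the low-control mean inhibition plus three low-control SD, cut at about 11% in these data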;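 note: 0% = DMSO only wells and 100% = clavulanate high control wells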
* = called active by the depositor; . = no result given. An excerpt weighted towards active compounds, which were near 2.4% of everything screened.

SMILES	HSF1 inh	HSF-1 act	TLR9-MyD88 block	TLR4-MyD88 BLA	NOD2 RIPK2 PPI	TLR9-MyD88 conf	BLA counter-1	TLR9 CHO tox	NOD2-RIPK2 conf	BLA counter-2
CC(C)CN1C(=O)C(=O)N(CC(=O)NC(C)CCc2ccccc2)C1=O (centres undefined)	.	.	3	.	-10	.	.	.	.	.
OC(c1ccco1)c1nc(-c2ccc(F)c(Cl)c2)cs1 (centres undefined)	.	.	.	.	3	.	.	.	.	.
Cc1ccc(Cc2c(C(C)(C)C)nc3ccc(Br)cn23)cc1	.	.	.	.	-20	.	.	.	.	.
Cc1ccc(-c2nnn(CC(=O)Nc3ccccc3N3CCOCC3)n2)cc1	-2	4	-6	-1	21*	.	.	.	-3	2
O=C1Nc2ccc(Br)cc2C12NNc1ccccc1O2 (centres undefined)	5	12	33*	21	36*	26*	21	0	35*	47*
O=C(COc1ccccc1Cl)NCc1ccccc1	13	20	1	.	8	.	.	.	.	.
Clc1ccc2nc(N3CCNCC3)nc(-c3ccccc3)c2c1	1	-10	24*	19	37*	16	29	-1	38*	52*
CCc1ccc(C(=O)NC(=S)Nc2ccc3c(c2)OCCO3)cc1	18	24	7	3	1	.	.	.	.	.
C1=C(c2ccc(-c3ccccc3)cc2)Nc2ncnn2C1c1ccco1 (centres undefined)	.	.	27*	1	39*	7	1	2	5	3
Nc1ccc2nc3c(=O)n(C4CCCCC4)c(=O)[nH]c3nc2c1	0	-4	35*	.	41*	18	23	1	59*	66*
Cc1cccc(Nc2nc(NCc3ccco3)nc(N)c2[N+](=O)[O-])c1	-10	-13	-9	.	-2	.	.	.	.	.
COc1ccccc1C(=O)NNC(=O)c1cc2ccccc2cc1O	.	.	1	.	3	.	.	.	.	.
COc1ccc(C(=O)N2CCC(n3nccc3NC(=O)C3CCOC3)CC2)cc1 (centres undefined)	16	38	-11	.	2	.	.	.	.	.
NC(=S)COc1ccccc1	-7	11	-2	.	1	.	.	.	.	.
CC(=O)Nc1ccc(NC(=O)COc2ccc([N+](=O)[O-])cc2)cc1	10	2	-3	-5	0	.	.	.	.	.
O=C(COc1cccc2ccccc12)N1CCN(c2ccccn2)CC1	-5	2	-1	1	-9	.	.	.	.	.
Cc1c(C(=O)O)nn(-c2cccc(C(F)(F)F)c2)c(=O)c1C#N	0	19	8	.	2	.	.	.	.	.
OCCN(CCO)c1nc(N2CCCCC2)c2nc(N(CCO)CCO)nc(N3CCCCC3)c2n1	.	.	25*	10	36*	16	20	2	47*	51*
COc1ccc(NC(=O)/C(Cl)=C(/Cl)S(=O)Cc2ccccc2)cn1 (centres undefined)	-93*	-93	43*	9	92*	49*	32	99*	92*	30*
Cc1cc2nc(/C=C/c3nc4cc(C)c(C)cc4[nH]3)[nH]c2cc1C	4	-15	40*	.	25*	30*	32	-2	32*	43*
Oc1ccc(C2C=C(c3ccc(F)cc3)Nc3ncnn32)cc1 (centres undefined)	-3	3	40*	.	50*	7	4	0	37*	46*
Cc1noc(/C=C/N(C)C)c1S(=O)(=O)N(C)Cc1ccc(F)cc1	-38	-52	4	.	12	.	.	.	.	.
Cc1nn(CC(=O)NC2CCS(=O)(=O)C2)c(C)c1[N+](=O)[O-] (centres undefined)	.	.	-11	.	10	.	.	.	.	.
O=C1C=CC(=O)N1CCNc1ncc(C(F)(F)F)cc1Cl	-12	-19	28*	9	47*	32*	11	100*	86*	24*
O=C(O)C1CC=CCC1C(=O)NCc1ccc(Cl)c(Cl)c1 (centres undefined)	3	-3	4	.	-5	.	.	.	.	.
SMILES	HSF1 inh	HSF-1 act	TLR9-MyD88 block	TLR4-MyD88 BLA	NOD2 RIPK2 PPI	TLR9-MyD88 conf	BLA counter-1	TLR9 CHO tox	NOD2-RIPK2 conf	BLA counter-2
CCCc1nnc(NC(=O)CCC(=O)N2CCN(Cc3cc(F)ccc3OC)CC2)s1	0	2	2	.	13	.	.	.	.	.
COc1ccc(C(=O)NNC(=O)c2cc3ccccc3cc2O)cc1	4	22	10	.	31*	.	.	.	5	8
CC(C)CNC(=O)COC(=O)c1c2c(nc3ccccc13)/C(=C\c1cccs1)CC2	.	.	30*	.	47*	46*	54*	12*	70*	77*
Cc1ccc(C2C=C(c3ccccc3)Nc3ncnn32)cc1 (centres undefined)	2	7	37*	.	48*	6	5	3	16	18*
CCC1(O)C(=O)OCc2c1cc1n(c2=O)Cc2cc3cc(O)ccc3nc2-1 (centres undefined)	.	.	29*	.	26*	19	20	63*	42*	33*
O=C(Nc1ccccc1F)c1ccc2sc([C@H]3C[C@H](O)[C@@H](CO)O3)nc2c1	.	.	.	.	7	.	.	.	.	.
Nc1cc2sc(-c3ccc(C(=O)O)cc3)nc2cc1Cl	-3	-8	24*	6	35*	10	11	14*	32*	40*
O=C(Nc1ccc(Oc2ccccc2)cc1)c1csc([C@@H]2O[C@H](CO)[C@H](O)[C@H](O)[C@H]2O)n1	.	.	.	.	-2	.	.	.	.	.
Nc1cccc2c1C(=O)N(CCOc1ccc(F)cc1)C2=O	39	62*	23*	.	22*	15	18	3	33*	44*
Cc1ccnc(NC(=O)c2ccc(S(=O)(=O)N3CCCC3)cc2)c1	5	-16	4	.	1	.	.	.	.	.
NNC(=O)c1oc2nc(-c3ccc(Cl)cc3)cc(-c3ccccc3)c2c1N	0	8	24*	.	26*	46*	41	1	62*	67*
